Bioassay records deposited in PubChem BioAssay by National Center for Advancing Translational Sciences (NCATS).
CHX counter: affects cycloheximide protein synthesis inhibition readout, counter-screen. cell reporter, cycloheximide protein synthesis inhibition counterscreen. max response, %. hit rate 12% among 300,000; in the data active = max response mostly above about 13%, no sharp cut-off; inactive = mostly below about 14%; note: read at 38.3 µM for the half of the compounds with a filed dose; 0% is about no effect
Shiga inhibitor: Shiga toxin inhibition; Vero cells, Shiga toxin protein synthesis inhibition reporter; inhibition, % at 38.7 µM; hit rate 9.2% among 290,000; AID 2315; in the data active = inhibition mostly above about 28%, no sharp cut-off; inactive = mostly below about 43%; note: 0% is about no effect
Pf growth 96h: P. falciparum growth inhibition at 96 hours; P. falciparum luciferase reporter growth, 96 h; Potency, µM (top dose mostly 28.7 µM), without a hit: at the highest dose activity change, negative = inhibition, usual class: inhibitors; hit rate 6.9% among 320,000; note: potency is the fitted concentration of half-maximal effect; % is set by controls: 0 for no effect and ±100 for the full control effect
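Parasite growth measured via integrated firefly luciferase reporter in P. falciparum. Infected erythrocytes at 2% hematocrit, 0.05% parasitemia final were treated 96 hours at 37 C under 5% CO2, and luminescence was read.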
Pf growth 48h: inhibits P. falciparum growth in the first generation, 48 h | P. falciparum luciferase growth in erythrocytes, 48 h | Potency, µM (top dose mostly 28.7 µM), inactives show at the highest dose activity change, negative = inhibition, actives largely listed as inhibitors | hit rate 5.9% among 310,000 | AID 504832; note: potency is the fitted concentration of half-maximal effect; % is set by controls: 0 for no effect and ±100 for the full control effect
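Here the parasites carry a stable luciferase gene and grow inside erythrocytes in Albumax-based RPMI medium with compound for one erythrocytic cycle. Activity is scored as loss of luminescent signal.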
SARS PLpro yeast: SARS-CoV PLP inhibition in yeast; AID 485353; Potency, µM (top dose mostly 32.9 µM), inactives show top-dose activity, positive = growth rescue, usual class: activators; hit rate 0.19% among 330,000; S. cerevisiae expressing SARS-CoV PLpro, growth rescue; calls by dose curve; note: potency is the fitted concentration of half-maximal effect; 0% is about no effect; nearly all actives have a fitted effect of over 55% in size
AMA1-RON2 inh: inhibitors of Plasmodium falciparum AMA1-RON2 interaction; AlphaScreen AMA1-biotinylated RON2 peptide binding; Potency, µM (highest dose often 58.2 µM), for the others: at the highest dose activity change, negative = inhibition, usual class: inhibitors; hit rate 0.2% among 360,000; AID 720542;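 note: potency is the fitted concentration of half-maximal effect; 0% = vehicle wells and -100% = peptide control; nearly all actives have a fitted effect of over 45% in size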
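AMA1 (3D7) with his tag at 25 nM final met compounds first, then biotinylated RON2 peptide at 25 nM; detection used donor plus acceptor beads, 10 µg/mL apiece, read by AlphaScreen after 30 min at room temperature.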
Numbers without * were called inactive; i = inactive; u = inconclusive; x = no result shown; [ ] = dose if it differs, or a comment. Rows were chosen to be rich in hits. Some 19% of all compounds tested hit in one or more screens of this group. Unless noted, calls come from the whole dose curve; as a rule, active = well fitted curve in the direction sought with a large enough effect; inconclusive = small, poorly fitted or top-dose-only effect, or another doubt; inactive = no such curve, though single readings can be large; an effect the other way counts as inactive or inconclusive.

SMILES	CHX counter	Shiga inhibitor	Pf growth 96h	Pf growth 48h	SARS PLpro yeast	AMA1-RON2 inh
COc1ccc(-n2nc(C(=O)NCC(=O)N3CCCC3)c3ccccc3c2=O)cc1	-2.4	14.8	u	5.0%	-2.5%	22.4%
COc1ccc(CN2CCN(Cc3ccco3)CC2)cc1OC	-0.4	x	u	74.6%	u	17.8µM*
CC(=Nc1ccccc1N)c1c(C)cc(=O)n(O)c1O	31.2*	57.3*	x	x	x	x
COc1ccc(/C=C/C(=O)c2ccc3ccccc3c2O)cc1CN1CCOCC1	0.7	-3.6	11.7µM*	-12.9%	-15.8%	-18.6%
COc1ccc(Cn2nnnc2C(c2ccccc2Cl)N2CCN(C)CC2)cc1 (centres undefined)	-1.8	-15.2	116.7%	-17.4%	6.0%	1.8%
Nc1ccccc1SCC(=O)N1CCc2ccccc21	41.0*	67.2	u	63.4%	-2.0%	-7.9%
O=C(c1ccc(F)cc1Cl)N1CCN(CCc2ccccc2)CC1	1.0	-8.8	8.28µM*	5.2%	1.9%	10.4%
CN1CCN(S(=O)(=O)c2ccc(Oc3cccc(C(F)(F)F)c3)nc2)CC1	x	x	32.2%	u	-0.9%	-8.0%
O=C(NCc1ccccc1OC(F)(F)F)C1CCC(=O)N(C2CC2)C1 (centres undefined)	1.1	-8.4	11.7µM*	21.2%	3.3%	4.4%
CCS(=O)(=O)NCCc1cc2c(OC)ccc(OC)c2[nH]c1=O	-2.0	-4.8	2.08µM*	-24.4%	3.3%	-3.3%
Cc1ccn(-c2ccc(NC(=O)c3cccs3)cc2)n1	33.2*	82.4*	25.9%	45.3%	-10.3%	5.5%
CC(=O)Nc1cccc(NC(=O)c2ccc(COc3ccccc3)cc2)c1	58.9*	109.1*	92.1%	58.9%	2.8%	11.2%
N#CCc1ccc(OC(=O)c2cccnc2Cl)cc1	x	x	x	x	x	-3.2%
CCOC(=O)c1[nH]c(COC(=O)c2ccccc2NC(=O)c2ccco2)c(C(=O)OCC)c1C	14.7	-17.6	u	11.7µM*	-2.6%	-6.3%
COc1cccc(NC(=O)NCCCCc2ccccc2)c1	30.7*	23.8	u	6.2%	-7.2%	1.3%
Cc1ccc(NS(=O)(=O)c2ccc(NC(=O)c3ccc(Br)o3)cc2)c(C)c1	-2.2	20.9	-18.7%	u	0.7%	u
COc1ccc(C(C(=O)NC2CCCC2)N(C(=O)c2snc(C(N)=O)c2N)c2ccccc2OC)cc1OC (centres undefined)	-7.4	-7.8	1.3%	9.28µM*	0.7%	-3.6%
COc1ccc(CNS(=O)(=O)c2cn(C)c(=O)n(C)c2=O)cc1	0.9	-26.6	31.1%	24.7%	2.3%	-13.2%
COc1ccccc1CNS(=O)(=O)CCNCc1ccco1	x	x	x	x	x	-9.3%
CC(C)(C)c1cc(NC(=O)c2cccnc2)no1	30.7*	79.3	-25.4%	36.7%	1.1%	7.8%
O=C(NCC1CCCO1)C1CCCN(S(=O)(=O)c2cc(Cl)ccc2Cl)C1 (centres undefined)	-4.0	-2.9	-8.1%	-4.9%	-4.4%	-3.9%
CN(CC(=O)Nc1cccc(Cl)c1)C1=NS(=O)(=O)c2ccccc21	x	x	x	x	u	-14.1%
CC(=O)c1ccc(NC(=O)Nc2ccncc2)cc1	28.1*	57.1*	5.4%	u	0.2%	0.5%
COc1cc(C(=O)OCC(C)=O)ccc1OCc1c(C)noc1C	0.9	-3.2	16.3%	-3.3%	-0.5%	15.7%
N#Cc1nc(-c2cccs2)oc1NCCc1ccccc1	33.8	74.2*	-19.3%	x	-14.8%	-11.6%
SMILES	CHX counter	Shiga inhibitor	Pf growth 96h	Pf growth 48h	SARS PLpro yeast	AMA1-RON2 inh
COc1ccc(NC(=O)C2C3CCC(O3)C2C(=O)O)c(C)c1 (centres undefined)	0.5	2.2	u	100.3%	-0.7%	-0.7%
O=C(NNC(=O)C1CCCN(S(=O)(=O)c2cccc(F)c2)C1)C1CC1 (centres undefined)	-2.0	-9.8	u	4.8%	-0.8%	33.5%
CC(=O)Nc1nccc(-c2cc(-c3ccccc3)no2)n1	30.2*	53.3*	114.2%	191.5%	-0.6%	9.5%
CCc1ccccc1NC(=O)CSc1nnc(Cn2nnc3ccccc32)n1C	-3.7	-1.6	-11.9%	-24.2%	12.6%	8.4%
Cc1ccc(CC(=O)Nc2ccccc2N2CCOCC2)cc1C	-5.6	-13.6	x	u	-7.2%	1.9%
CS(=O)(=O)Nc1ccc(C2=NN(S(C)(=O)=O)C(c3ccc4c(c3)OCO4)C2)cc1 (centres undefined)	30.1*	85.0*	2.94µM*	148.3%	-2.6%	-4.4%
Cc1ccc(OCC(=O)Nc2ccc(N3CCCC3)cc2)cc1C	-1.2	-11.2	-5.6%	11.7µM*	0.7%	-25.4%
CC(C)(C)n1nnnc1C(c1ccccn1)N(Cc1ccccc1)Cc1ccc(Cl)cc1 (centres undefined)	1.5	22.7	1.47µM*	11.7µM*	x	-9.3%
Cc1ccc(CNC(=O)/C=C/c2cccs2)cc1	26.8*	78.0*	5.0%	57.0%	-13.9%	11.4%
Nc1nn(S(=O)(=O)c2ccccc2)cc1-c1cccc([N+](=O)[O-])c1	12.5	4.2	20.0%	10.4µM*	-4.2%	-13.8%
O=C(NCCN1CCCC1)c1ccc(Cn2c(=S)[nH]c3ccc(Br)cc3c2=O)cc1	-0.9	-14.6	51.6%	u	-2.7%	21.3%
COc1ccc(CCN2CCCC(CN(C)Cc3cc(Cl)c(O)c(OC)c3)C2)cc1 (centres undefined)	-1.6	-6.6	105.7%	2.33µM*	-9.2%	1.1%
COc1ccc(OC)c(C(=O)NC(CC(N)=O)c2ccc(NCCN3CCOCC3)c([N+](=O)[O-])c2)c1 (centres undefined)	1.4	-5.5	-16.3%	-24.7%	1.2%	-10.5%
C[C@H](CO)N1C[C@H](C)[C@@H](CN(C)S(=O)(=O)c2cccs2)Oc2c(NS(=O)(=O)c3ccccc3)cccc2C1=O	x	x	x	x	4.0%	1.3%
O=C(CCSc1ccccn1)Nc1ccc(Br)cc1	49.1*	101.4*	182.9%	164.1%	-15.3%	-4.9%
COc1ccc(-c2nc(C#N)c(NCc3ccc(C)cc3)o2)cc1OC	14.2	51.2	5.8%	-28.8%	x	-6.6%
Cc1ccc(S(=O)(=O)N2CC3(O)CN(C(=O)OC(C)C)N(C(=O)OC(C)C)CC3(OC(=O)NC3CCCC3)C2)cc1 (centres undefined)	x	x	x	x	x	-16.4%
COc1cccc(NC(=S)NCc2cccs2)c1	3.2	42.8*	312.8%	40.2%	-4.5%	-5.2%[2.32 µM]
Cc1ccc(F)c(C2C3C=CCC(C)C3C(=O)N2Cc2ccccc2)c1 (centres undefined)	-4.5	8.2	x	x	x	x
CSCC[C@H](NC(=O)[C@H](CC(C)C)NC(=O)[C@@H]1CCCN1C(=O)[C@H](Cc1ccccc1)NC(=O)[C@H](Cc1ccccc1)NC(=O)[C@H](CCC(N)=O)NC(=O)[C@H](CCC(N)=O)NC(=O)[C@@H]1CCCN1C(=O)[C@H](CCCCN)NC(=O)[C@@H]1CCCN1C(=O)[C@@H](N)CCCN=C(N)N)C(N)=O	0.4	2.2	x	x	x	x
